PubChem BioAssay AID887 (National Center for Advancing Translational Sciences (NCATS), 2007)
Several values for one entry are separate records, joined by “and”; a condition that tells them apart may be missing. Equal entries are not always repeated. About 1,100 (1.5%) of roughly 74,000 compounds were called active. A call without a number means that no potency is given here. Roughly 5% stayed inconclusive and do not appear here. Calls come from the whole dose curve; as a rule, active = well fitted inhibition curve with a large enough effect; inconclusive = small, poorly fitted or top-dose-only effect; inactive = no such curve, though single readings can be large or run the other way. For the sample, actives were picked, then their nearest neighbours and some compounds at random.

Target: Polyunsaturated fatty acid lipoxygenase ALOX15 (Homo sapiens) (UniProt P16050)
Sequence (P16050 whole entry, looked up): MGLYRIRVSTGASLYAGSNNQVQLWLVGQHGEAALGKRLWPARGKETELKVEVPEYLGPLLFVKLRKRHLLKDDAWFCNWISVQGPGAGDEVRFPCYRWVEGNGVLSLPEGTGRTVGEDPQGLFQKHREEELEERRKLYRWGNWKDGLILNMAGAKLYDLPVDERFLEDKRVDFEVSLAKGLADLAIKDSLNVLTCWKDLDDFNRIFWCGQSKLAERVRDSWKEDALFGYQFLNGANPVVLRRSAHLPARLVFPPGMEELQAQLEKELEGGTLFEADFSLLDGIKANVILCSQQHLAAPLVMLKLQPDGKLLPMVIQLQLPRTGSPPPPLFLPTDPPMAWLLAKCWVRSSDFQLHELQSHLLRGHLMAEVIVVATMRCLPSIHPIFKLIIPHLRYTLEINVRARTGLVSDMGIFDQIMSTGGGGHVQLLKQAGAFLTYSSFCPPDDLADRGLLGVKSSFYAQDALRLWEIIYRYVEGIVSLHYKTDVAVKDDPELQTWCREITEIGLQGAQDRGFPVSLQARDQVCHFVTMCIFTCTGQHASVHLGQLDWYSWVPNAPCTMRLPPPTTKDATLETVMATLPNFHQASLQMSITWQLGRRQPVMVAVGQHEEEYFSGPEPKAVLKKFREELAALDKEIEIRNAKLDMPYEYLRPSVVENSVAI
Assay: qHTS Assay for Inhibitors of 15-hLO (15-human lipoxygenase); note: nearly all actives have a fitted effect of over 55% in size
Conditions: purified 15hLO-1, xylenol orange hydroperoxide absorbance; series mostly up to 57.1 µM
Text: Assay Overview: NIH Molecular Libraries Screening Centers Network [MLSCN] NIH Chemical Genomics Center [NCGC] MLSCN Grant: MH081283-01A1 PI Name: Holman, T.R., University of California, Santa Cruz Human lipoxygenase 15hLO-1 is a member of the closely related lipoxygenase family of enzymes which catalyze the site-specific oxidation of arachidonic acid to various hormone precursor molecules and as such is a candidate for drug development in a variety of disease areas, such as cancer and inflammation. Inhibition of 15hLO-1 activity was screened by utilizing arachidonic acid as a substrate. The extent of hydroperoxide product formation was measured by a secondary chromogenic reaction in which xylenol orange (XO, Sigma-Aldrich, cat. number 39,818-7) reacts with the ferric ions produced from the reaction between the hydroperoxide and ferrous ions. The Fe(III)-XO complex is characterized with red-shifted absorbance at 560 nm. A purified preparation of human 15hLO-1 was supplied by Professor Ted Holman, University of California, Santa Cruz.
Assay Protocol: Buffer: 25 mM Hepes pH 7.5, 0.01% Triton X-100. Reagents/Controls: Buffer in columns 3 and 4 as negative control (no enzyme). Substrate solution: 50 uM arachidonic acid (Sigma-Aldrich, St. Louis, MO) final concentration dispensed throughout the plate. Enzyme: 40 nM 15hLO-1 final concentration in columns 1, 2, 5-48. Column 1 is neutral (100% activity). Column 2 contained pin-transferred titration of NDGA (nordihidroguaiaretic acid, Sigma-Aldrich, N 5023, top concentration 10 mM in DMSO, then 1:2 dilution in duplicate). (Dilution factor: 23 nL into 4 uL.) Chromogenic detection reagent (divalent iron/xylenol orange, Fe-XO): 200 uM xylenol orange plus 300 uM ferrous ammonium sulfate prepared freshly in 50 mM sulfuric acid. Assay Steps: Three uL of enzyme were dispensed to 1536-well Greiner black clear bottom plates. Compounds and controls (23 nL) were transferred via Kalypsys PinTool. The plates were incubated for 15 min at room temperature, and then 1 uL of substrate solution was added to start the reaction. After room temperature incubation for 6 minutes, 4 uL of Fe-XO solution was added to each well followed by a short spin (1000 rpm, 15 sec) and the plates were then incubated for 30 min. The absorbance at 405 and 573 nm were measured using ViewLux (Perkin-Elmer) High-throughput CCD imager and absorbance protocol settings. The 573-to-405 absorbance ratio was used to compute reaction progress.
Potency is the fitted concentration of half-maximal effect.

SMILES	activity change, negative = inhibition	Potency
CCCCOCCCNC(=O)c1ccccc1OCC	2.13% [at 11.4 µM] (inactive)	–
CCCc1[nH]nc2c1C(c1ccc(Br)s1)C(C#N)=C(N)O2 (stereo not given)	–	15.8 µM (active)
Cc1ccc2nc(CC(=O)c3ccc4ccccc4c3)c(=O)[nH]c2c1	-4.04% [at 11.4 µM] (inactive)	–
COC(=O)[C@@H]1CC[C@H](C)[C@@H](c2ccc(C)cc2)N1C(=O)c1ccc(/C=N\OC[C@@H](O)COCc2ccco2)cc1	-2.65% [at 11.4 µM] (inactive)	–
CCOCCCN1C(=O)CN(C2CCCCC2)C(=O)C1c1ccc(OCC)c(OC)c1 (stereo not given)	inactive	–
CC(=O)OCC(=O)[C@@]1(O)CCC2C3CCC4=CC(=O)CC[C@]4(C)C3C(=O)C[C@]21C (stereo not given in full)	inactive	–
Cc1ccnc(N2CCC(C(=O)NC3CCCCCC3)CC2)n1	inactive	–
Cn1c(=O)n2n(c1=O)[C@H]1[C@H](O)[C@H]3O[C@H]3C(=O)[C@H]1CC2	-1.89% [at 11.4 µM] (inactive)	–
O=C(NCCc1ccc2c(c1)OCCO2)c1cc2ccccc2o1	inactive	–
CCn1c(SCC(=O)Nc2nc3ccc(OC)cc3s2)nnc1-c1ccoc1C	inactive	–
CCOC(=O)N/N=C1/C[C@@H](O)[C@@H](O)[C@@H]2[C@@H]3C(=O)N(CC)C(=O)[C@H]3CC[C@H]12	0.206% [at 11.4 µM] (inactive)	–
COc1cc(OC)c2c(c1Cl)OC1(C2=O)C(O)=CC(=O)CC1C (stereo not given)	inactive	–
Nc1ncnc2c1ncn2C1CC(O)C(CO)O1 (stereo not given)	inactive	–
Cc1cc(C(=O)O)ccc1[N+](=O)[O-]	inactive	–
CC(C)[C@@H](OCc1ccccc1)[C@H](C)/C=N\OC[C@@H](C)[C@H](OCc1ccccc1)C(C)C	-0.92% [at 11.4 µM] (inactive)	–
Cc1cccc(C(=O)O)c1[N+](=O)[O-]	inactive	–
O=C(NCc1ccccn1)c1cc2ccccc2oc1=O	inactive	–
CC1(C)C=CC(=O)[C@]2(C)C1CC(=O)[C@]1(C)C2CC[C@@]2(C)C(c3ccoc3)OC(=O)C3OC321 (stereo not given in full)	inactive	–
C=CCn1c(SCC(=O)Nc2nc3ccccc3s2)nnc1-c1ccccc1O	–	25.1 µM (active)
CO[C@@H]1COC(=O)C/C=C\[C@H](C)[C@@H](NS(=O)(=O)c2ccc(C)cc2)COC(=O)C/C=C\[C@@H]1C	7.8% [at 11.4 µM] (inactive) and 8.79% [at 11.4 µM] (inactive)	–
OCCCNC(c1ccccc1)c1ccc(O)cc1 (stereo not given)	inactive	–
CO[C@H]1COC(=O)C/C=C\[C@H](C)COC(=O)[C@@H](OCc2ccccc2)/C=C\[C@@H]1C	5.89% [at 11.4 µM] (inactive)	–
COCC(=O)N1CCC2(CCCN(c3ccccc3)C2)CC1	inactive	–
CC1CCCCN1CCCNC(=O)c1ccc(-n2c(=O)c(=O)[nH]c3ccccc32)cc1 (stereo not given)	inactive	–
CN1CC(=O)N=C1N	inactive	–
Cc1ccc2oc(=O)ccc2c1	inactive	–
CCCc1[nH]nc2c1C(c1ccc(OC(=O)c3ccco3)cc1)C(C#N)=C(N)O2 (stereo not given)	inactive	–
COc1ccc(COC(=O)N/N=C2/C[C@@H](O)[C@@H](O)[C@@H]3[C@@H]4C(=O)N([C@@H](C)c5ccccc5)C(=O)[C@H]4CC[C@@H]23)cc1	7.99% [at 11.4 µM] (inactive)	–

SMILES	activity change, negative = inhibition	Potency
Nc1nnc(SCCN2C(=O)c3ccccc3S2(=O)=O)s1	inactive	–
COc1ccccc1C(=O)n1nc(-c2ccccc2)nc1N	–	12.6 µM (active)
Oc1ccc(-c2csc(Nc3cccnc3)n2)cc1	inactive	–
O=C1NS(=O)(=O)c2ccccc21	inactive	–
C=C(C)C1CC=C(CO)CC1 (stereo not given)	–	12.6 µM (active)
CCC1(C)CC(=O)NC1=O (stereo not given)	inactive	–
Cc1cc(C)cc(N(C(C)C(=O)Nc2c(C)n(C)n(-c3ccccc3)c2=O)S(C)(=O)=O)c1 (stereo not given)	inactive	–
COc1c(C)cccc1C(=O)Nc1cc(Cl)ccc1N1CCOCC1	inactive	–
Cc1cc(C)c2nc(N3CCCC3)c(C#N)cc2c1	–	2 µM (active)
COC(=O)CC1C(C)(C)C(OC(C)=O)C2CC3=C4CC(=O)OC(c5ccoc5)[C@]4(C)CCC3[C@@]1(C)C2=O (stereo not given in full)	inactive	–
Oc1c(Br)cc(CN(Cc2cc(Br)c(O)c(Br)c2)C2CCCCC2)cc1Br	11.3% [at 11.4 µM] (inactive)	–
O=C1OCCC=C1[C@@H](O)CCc1ccccc1	9.13% [at 11.4 µM] (inactive)	–
CCCCC(=O)Nc1ccc2c(c1)OCCO2	inactive	–
N#Cc1ccc(COC(=O)Cn2nnc(-c3ccccc3)n2)cc1	inactive	–
CCCc1nc2c(C)cc(-c3nc4ccccc4n3C)cc2n1Cc1ccc(-c2ccccc2C(=O)O)cc1	inactive	–
O=C1OC(C(O)CO)C(O)=C1O (stereo not given)	inactive	–
CC(C)N(CCNC(=O)c1ccc(-n2c(=O)c(=O)[nH]c3ccccc32)cc1)C(C)C	inactive	–
COc1ccc(C(=O)n2nc(-c3ccc(C)cc3)nc2N)cc1OC	inactive	–
CCCCc1nc2ccccc2c(NC(=O)CN2CCN(C)CC2)c1CCC	–	15.8 µM (active)
Cc1cccc(-n2c(N)c(C(=O)N3CCN(C)CC3)sc2=S)c1	inactive	–
c1ccc(CSc2nnc(-c3ccco3)c(-c3ccco3)n2)cc1	–	6.31 µM (active)
CC(C)C(N)C(=O)OCCOCn1cnc2c(=O)[nH]c(N)nc21 (stereo not given)	inactive	–
COc1ccc(/C=C/NC(=O)Cc2ccc(OC)c(OC)c2)cc1	4.24% [at 11.4 µM] (inactive) and -3.82% [at 11.4 µM] (inactive)	–
COCCCn1c(CCC(=O)O)ccc1-c1ccc(F)cc1	–	15.8 µM (active)
COc1cc(C(=O)Nc2oc(-c3ccccc3)c(-c3ccccc3)c2C#N)cc(OC)c1OC	inactive	–
COc1ccc(C(=O)n2nc(-c3ccc(Cl)cc3)nc2N)cc1OC	inactive	–
CO[C@H]1COC(=O)[C@@H](C)NC(=O)C/C=C\[C@@H](C)[C@H](OC)COC(=O)C/C=C\[C@@H]1C	-1.15% [at 11.4 µM] (inactive)	–
